# Bioassay records (PubChem)
# ST2 inh = IL1RL1 inhibition | Q01638 | AlphaLISA ST2-Fc/biotin-IL-33 interaction, 1 h | hit rate 2.3% among 78,000 | inhibition, % for hits at 17 µM; in the data active means inhibition above about 30%
# Target sequence (Q01638 whole entry, looked up): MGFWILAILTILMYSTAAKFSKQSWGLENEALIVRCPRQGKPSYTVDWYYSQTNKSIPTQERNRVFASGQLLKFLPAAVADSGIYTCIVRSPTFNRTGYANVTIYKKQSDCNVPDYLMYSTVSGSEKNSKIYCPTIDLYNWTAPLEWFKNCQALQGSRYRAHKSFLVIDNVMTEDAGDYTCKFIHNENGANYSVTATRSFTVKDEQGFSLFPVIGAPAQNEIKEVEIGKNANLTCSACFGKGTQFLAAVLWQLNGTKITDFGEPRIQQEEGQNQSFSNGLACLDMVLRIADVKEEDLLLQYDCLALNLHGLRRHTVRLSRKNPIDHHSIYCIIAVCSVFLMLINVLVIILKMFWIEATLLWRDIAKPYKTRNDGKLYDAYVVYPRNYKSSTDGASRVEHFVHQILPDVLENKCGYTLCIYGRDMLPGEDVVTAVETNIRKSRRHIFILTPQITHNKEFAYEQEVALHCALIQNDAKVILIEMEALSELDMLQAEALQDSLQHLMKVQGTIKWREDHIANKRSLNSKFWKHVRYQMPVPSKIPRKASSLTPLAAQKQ
# * hit, by the source's call; i = inactive. Shown is part of a subset that was picked to be rich in hits.
SMILES,ST2 inh
COc1ccc(C=Nc2ccc(S(=O)(=O)Nc3ccccn3)cc2)c(OC)c1,i
COc1ccc2nc(SCC(=O)N3c4ccccc4C(C)=CC3(C)C)nc(C)c2c1,i
O=C(COc1ccc(Br)cc1)NCc1ccccc1,i
COc1ccc(NCc2ccc([N+](=O)[O-])s2)cc1OC,45.0%*
COc1cc(/C=C2\C(=O)NC(=O)N(c3cccc(C)c3)C2=O)cc(Cl)c1O,i
CC(c1cccc(-c2cc3c(cc2C(N)=O)OCO3)c1)N1CCCC1 (stereo not drawn),i
O[C@@H]1C[C@@H](c2nc(-c3ccncc3)no2)N(Cc2ccc(-c3ccccn3)cc2)C1,33.0%*
COc1ccc(-c2noc(-c3ccc(N4CCC[C@H]4CO)nc3)n2)cc1,i
Ic1ccc(-c2csc(Nc3ccc4c(c3)OCO4)n2)cc1,i
Nc1ccc(N2C(=O)c3ccccc3C2=O)c(Cl)c1,i
CCOc1ccc(NS(=O)(=O)c2c(C)noc2C)cc1,i
CN(C)CCNC(=O)C1(O)c2cc(Br)ccc2NC(=O)N1c1c(F)cccc1F (stereo not drawn),i
COc1ccc(S(=O)(=O)NC[C@H]2O[C@@H](CO)[C@@H](O)[C@H]2N2CCN(c3cccc(C(F)(F)F)c3)CC2)cc1,i
CCN(CC)c1ccc(NC(=O)c2cnccn2)cc1,56.0%*
COC(=O)[C@@H]1Cc2ncn(Cc3ccc(Cl)cc3)c2CN1S(C)(=O)=O,i
CCSCCOC(=O)C1=C(C)Nc2ccccc2S1,43.0%*
CC(C)C(=O)Nc1cnc2ccccc2c1,i
CCOC(=O)C(CC)Sc1nc2c(c(=O)n1-c1ccc(C)cc1)SCC2 (stereo not drawn),i
C=CCN1C(=O)S/C(=C/c2ccc(N3CCCC3)o2)C1=O,44.0%*
COc1ccc(NC(=O)c2ccc(Cl)cc2)cc1,i
CC(=O)N1N=C(c2ccc(Cl)cc2)OC1(C)C,i
CC(Cc1c[nH]c2ccccc12)NC(N)=O (stereo not drawn),i
CCOC(=O)c1cccnc1-c1cc(OC)ccc1F,i
COc1ccccc1CCN1CCC(CN(C)C(=O)CN2CCCC2=O)CC1,i
CCCCNC(=O)C1CC(=O)N(C2CCCCCC2)C1 (stereo not drawn),i
SMILES,ST2 inh
CC1=NN(c2cccc(Br)c2)C(=O)/C1=C\c1ccc(-c2cccc([N+](=O)[O-])c2)o1,i
CCOC(=O)c1ccc(NC(=O)CN2C(=O)C(CC)=C(c3ccc(OC)cc3)S2(=O)=O)cc1,i
CC(=O)NC(=O)c1cc2cc(Br)ccc2oc1=Nc1cccc(F)c1,i
CCN1C(=O)C2(C(C#N)=C(N)Oc3n[nH]c(-c4ccccc4)c32)c2ccccc21 (stereo not drawn),i
COc1cc(/C=C2\N=C(SC)SC2=O)cc(OC)c1OC,30.0%*
CSCC(=O)N1CCC2(CCCN(CC3CCCCC3)C2)C1 (stereo not drawn),i
C[C@@H]1O[C@@H](O[C@@H]2[C@@H](O)[C@H](C)O[C@@H](OCC3OC(Oc4c(-c5ccc(O)c(O)c5)oc5cc(O)cc(O)c5c4=O)C(O)C(O)C3O)[C@@H]2O)[C@H](O)[C@H](O)[C@H]1O (stereo partly drawn),i
COc1ccc(N(CC(=O)Nc2ccc(F)cc2)S(C)(=O)=O)cc1Cl,i
Cc1nc(-c2nccc(-c3cc(C(=O)O)ccn3)n2)cs1,i
CC(=NCc1ccco1)c1c(CSc2ccc(C)cc2)[nH]n(-c2nc3ccccc3s2)c1=O,i
C(=C\c1ccccn1)/c1cccc(-n2cnnc2)c1,i
CCOC(=O)c1c(NC(=O)COc2ccc(C(C)(C)C)cc2)sc(C(C)=O)c1C,i
N#Cc1ccc(N=c2oc3ccccc3cc2C(=O)Nc2ccccc2)cc1,33.0%*
COc1ccc(C2C(C(=O)OC3CCCC3)=C(C)NC3=C2C(=O)CC(C)(C)C3)c(OC)c1 (stereo not drawn),i
Cc1cc(C)c2c(=O)cc(C3C(=O)c4ccccc4C3=O)[nH]c2c1,i
Cc1ccc(C(N)=O)c(N2CC[C@@H](c3ccc4c(c3)OCO4)[C@H](O)C2)n1,i
COc1ccc2cc3cc(C(=O)Nc4ccccc4F)sc3nc2c1,41.0%*
COc1ccc(/C=C2/c3cc(C)ccc3-c3ncccc32)cc1,31.0%*
COc1ccc(OC)c(S(=O)(=O)NC2CCCCC2C)c1 (stereo not drawn),i
Cc1ccc(S(=O)(=O)N[C@H]2C[C@@H](c3nc(-c4cccnc4)no3)N(C)C2)cc1,i
O=C(CCN1Cc2ccccc2C1=O)N1CCOC(Cc2ccccc2)C1 (stereo not drawn),i
CCOC(=O)c1ccc(-c2ccc(/C=C/c3[nH]c(=O)[nH]c(=O)c3[N+](=O)[O-])o2)cc1,i
COc1ccc(C(=O)NC2CCCc3nc(-c4ccccc4)ncc32)o1 (stereo not drawn),i
Cc1ccccc1NC(=O)C1CCN(S(=O)(=O)c2ccc(Br)cc2)CC1,i
CNC(=O)C(C)N(C)Cc1cccc(C(=O)OC)c1 (stereo not drawn),i
SMILES,ST2 inh
CCOC(=O)c1sc(=Nc2ccccc2)n(Cc2ccccc2)c1C,i
Cc1cc(C)n(CC(O)Cn2c(C)c(C)c3ccccc32)n1 (stereo not drawn),i
C=CCOc1cc(Br)c(/C=C2/NC(=O)NC2=O)cc1OC,i
Nc1ccc(S(=O)(=O)Nc2nccc(/C=C/c3cccc(Cl)c3)n2)cc1,i
O=C(O)c1cc(S(=O)(=O)NCc2ccccc2)ccc1Br,i
CCc1ccc(Cn2c(CNS(=O)(=O)c3cccs3)nc3cccnc32)cc1,i
O=c1/c(=C/c2ccncc2)sc2n1CN(c1ccc3c(c1)OCO3)CN=2,i
O=C1C2C3c4ccccc4C(c4ccccc43)C2C(=O)N1c1nccs1 (stereo not drawn),i
CCOc1ccc(C2=C(CN3CCOCC3)C(c3ccccc3)c3ccccc3O2)cc1 (stereo not drawn),31.0%*
O=C(NCc1ccccc1F)c1cccn1-c1nnc(N2CCCCC2)s1,i
Cc1ccc(C(=O)N[C@H]2CO[C@H]3[C@@H]2OC[C@@H]3n2nnnc2Oc2cccc(N(C)C)c2)cc1,81.0%*
Cc1nc2ncccn2c1-c1csc(Nc2cccc([N+](=O)[O-])c2)n1,37.0%*
O=C(OCc1ccc(-c2ccc(Br)cc2)o1)c1ccc2c(c1)OCCO2,i
COc1ccc(C2=NNC(c3ccccc3)C2)c(O)c1 (stereo not drawn),i
CCc1ccc(C2=C(C)C(=O)N(CC(=O)NC3CCCCC3)S2(=O)=O)cc1,i
COCCCNC(=O)CN1C(=O)/C(=C\c2ccc(Cl)cc2)Sc2ccccc21,i
CCCCOc1ccc(/C=c2\sc3nc(-c4cccs4)nn3c2=O)cc1OC,i
COc1ccc(C(=O)O)cc1S(=O)(=O)Nc1ccccc1Cl,i
Cc1ccc(NCC(O)Cn2c(C)c(C)c3ccccc32)cc1C (stereo not drawn),i
COc1ccc(C2SC(C)C(=O)N2c2ccc(Br)cc2)cc1 (stereo not drawn),i
CC(=O)NC(=O)c1cc2cc(Cl)cc(Cl)c2oc1=Nc1cccc(C#N)c1,i
O=C(NC1CC1)c1ccc2c(c1)N(Cc1ccc(F)cc1Cl)C(=O)CS2,i
O=[N+]([O-])c1cc(Cc2ccccc2)ccc1O,36.0%*
